# According to PubChem BioAssay AID1491 (National Center for Advancing Translational Sciences (NCATS), 2009):
# Where “and” joins values, the source holds several entries; their conditions need not be identical. Equal entries are not always repeated. Records with an inconclusive call do not appear. Calls of active or inactive are those of the source. Calls follow the shape of the dose curve; as a rule, active = well fitted inhibition curve with a large enough effect in the main read-out, with a control signal flat; inconclusive = small, poorly fitted or top-dose-only effect, or a change in a side signal; inactive = flat fitted curve, though single readings scatter.
# Molecular target: Neuropeptide S receptor (Homo sapiens) (UniProt Q6W5P4)
# Test: Confirmation Concentration-Response Assay for Antagonists of the Neuropeptide S Receptor: cAMP Signal Transduction;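 as to activity change, negative = inhibition: 0% = DMSO with NPS and full inhibition = wells lacking NPS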
# Conditions: CHO-NPSR cells, cAMP TR-FRET, antagonist mode; series mostly up to 22.3 µM; activity change, negative = inhibition: at the top concentration
# Summary of the method: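 LANCE TR-FRET cAMP read-out: 665/620 nm emission ratio, with the 620 nm donor channel also reported, after 2 h RT detection. Stably transfected CHO-NPSR cells got compound titrations and 100 nM NPS in stimulation reagent for 60 min at 37C. IC50 came from Hill fits.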
# Potency is read from the fitted curve at half-maximal effect.
# Sequence of Neuropeptide S receptor (Homo sapiens) (Q6W5P4 whole entry, looked up): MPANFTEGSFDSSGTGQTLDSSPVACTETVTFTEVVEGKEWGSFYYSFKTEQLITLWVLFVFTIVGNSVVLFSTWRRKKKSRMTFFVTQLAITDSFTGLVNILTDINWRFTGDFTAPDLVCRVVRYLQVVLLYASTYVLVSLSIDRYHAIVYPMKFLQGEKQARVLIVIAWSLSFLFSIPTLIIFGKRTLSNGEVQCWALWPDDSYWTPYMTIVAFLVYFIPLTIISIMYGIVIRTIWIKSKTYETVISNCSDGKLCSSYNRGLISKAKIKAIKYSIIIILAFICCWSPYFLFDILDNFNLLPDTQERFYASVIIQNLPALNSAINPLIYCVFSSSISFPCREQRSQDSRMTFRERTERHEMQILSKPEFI
SMILES,"activity change, negative = inhibition",Potency
COC(=O)c1ccc(C(=O)OC)c(NC(=O)CSc2cccc[n+]2[O-])c1,-6.2% (inactive),
C(=C\c1ccccc1)/C=N/N1CCN(c2ccccn2)CC1,5.88% (inactive),
COc1cccc(C2c3c(ncn(CCCN4CCOCC4)c3=N)Oc3ccc4ccccc4c32)c1 (stereo not drawn),,14.1 µM (active)
O=S1(=O)Nc2c(ccc3cccnc23)-c2ccccc21,,4.47 µM (active)
O=[N+]([O-])c1cc2c(cc1/C=N/n1c(-c3ccccc3)n[nH]c1=S)OCO2,-1.53% (inactive),
S=C(Nc1ccccc1)Nc1nccs1,-6.4% (inactive),
CC1C(c2ccccc2)N(C)C(c2ccccc2)CC1(O)c1ccccc1 (stereo not drawn),-5.26% (inactive),
Cn1c(C(=O)NCCN2CCc3ccccc3C2)cc2c(=O)[nH]c3ccccc3c21,3.7% (inactive),
CN(C)S(=O)(=O)Nc1ccccc1C(N)=O,-5.22% (inactive),
Cc1ccc(S(=O)(=O)Nc2ccccc2CNc2c(C)n(C)n(-c3ccccc3)c2=O)cc1,-20.6% (inactive),
CCCCCN1C=CC=C/C1=C\C=C(C#N)C#N,-10.9% (inactive),
O=C1CC(NCc2ccncc2)C(=O)N1c1ccccc1 (stereo not drawn),7.53% (inactive),
O=C(Nc1ncnc2c1C(c1ccccc1)c1c(ccc3ccccc13)O2)c1ccccc1 (stereo not drawn),,6.31 µM (active)
CN(C)c1ccc(N=Cc2ccco2)cc1,-23% (inactive),
C=CC1(C)CC(=O)C2(O)C(C)(O1)C(OC(C)=O)C(O)C1C(C)(C)CCC(O)C12C (stereo not drawn),6.07% [at 0.188 µM] (inactive),
CC1(C)Cc2c(c(N3CCOCC3)nc3sc4c(NCC5CCCO5)nnnc4c23)CS1 (stereo not drawn),-12.8% (inactive),
COc1cccc(N2CCN(c3ncnc4c3[nH]c3ccc(F)cc34)CC2C)c1 (stereo not drawn),,5.62 µM (active)
O=C1OC(c2ccccc2)(c2ccccc2)N2CCN(C(=O)NCc3ccc(F)cc3)CC12 (stereo not drawn),,0.0251 µM (active)
N[C@@H](Cc1cc(I)c(Oc2ccc(O)c(I)c2)c(I)c1)C(=O)O,1.71% (inactive),

SMILES,"activity change, negative = inhibition",Potency
CCCCNS(=O)(=O)c1ccc2nc(-c3cccnc3)cc(C(=O)NC(C)CC)c2c1 (stereo not drawn),-6.53% (inactive),
C/C(=N\NC(=S)NC1CCCCC1)c1c(F)cccc1F,-12% (inactive),
c1ccc(-c2ccc(-c3nc(-c4cccnc4)no3)cc2)cc1,-15.5% (inactive),
COc1ccc(N2C3=C(CC4=C2CC(C)(C)CC4=O)C(=O)CC(C)(C)C3)cc1,-0.478% (inactive),
Nc1ccc(-c2nc3c(Cl)cc(N)cc3[nH]2)cc1,-9.8% (inactive),
C=C1C(=O)C=C2CN(C(=O)c3ccccc3)[C@@](Cc3ccc(F)cc3)(C(=O)OC)[C@@H]12,,3.98 µM (active)
O=C1Nc2ccc(S(=O)(=O)N3CCCC3C(=O)O)c3cccc1c23 (stereo not drawn),-13.2% (inactive),
COc1cccc(C2c3c(ncn(-c4ccccc4)c3=N)Oc3ccc4ccccc4c32)c1OC (stereo not drawn),,4.47 µM (active)
CC1=C/C(=N\NC(=S)Nc2cccnc2)CC(C)(C)C1,-12.3% (inactive),
C(=N\Nc1nc(-c2ccccn2)nc2ccccc12)/c1ccccc1,-13% (inactive),
N=c1c2c(ncn1-c1ccccc1)Oc1ccc3ccccc3c1C2c1ccc2c(c1)OCO2 (stereo not drawn),,2.51 µM (active)
COc1ccc(N=C2S/C(=C\c3ccc(N4CCOCC4)o3)C(=O)N2CCc2c[nH]c3ccccc23)cc1,,2.24 µM (active)
Cc1ccc(Cn2cc(SCC(=O)Nc3nccs3)c3ccccc32)cc1,-8.92% (inactive),
Cc1nn(C(=O)c2cccs2)c(N)c1-c1ccccc1,0.84% (inactive),
CCC(Sc1ccc2nnc(-c3cccnc3)n2n1)C(=O)O (stereo not drawn),,inactive
COc1cccc(C2c3c(ncn(-c4ccccc4)c3=N)Oc3ccc4ccccc4c32)c1 (stereo not drawn),,2 µM (active) and 1.58 µM (active)
Cc1nc(NC(=S)Nc2ccccc2)sc1C,-7.56% (inactive),
Cc1ccc(/C=C2\SC(=S)N(CC(=O)Nc3ncc(Cc4ccccc4Cl)s3)C2=O)cc1,-2.64% (inactive),
O=C(/C(=C/c1ccc(Cl)cc1)c1nc2ccccc2[nH]1)c1cccs1,,8.91 µM (active)
